Source: PubChem BioAssay (EPA / NIEHS)
“And” between values parts separate entries of the source, which are not always exact repeats. Equal values may be shown once. Results filed as inconclusive are left out. Some structures have more than one record in an assay (separate samples or runs), and their calls can disagree. The source made the active and inactive calls. The calls were made as follows: active = hit-call score of the fitted dose curve at least 0.9, where 1 is the maximum; inconclusive = response in the unintended direction; inactive = score below 0.9.

How the values were obtained:
[1] = target: human Rho Associated Coiled-coil Containing Protein Kinase 1 (ROCK1), ROCK1 (gene 6093) (UniProt Q13464); assay: NVS_ENZ_hROCK1: NovaScreen (NVS) Enzymatic Assay for human Rho Associated Coiled-coil Containing Protein Kinase 1 (ROCK1) (AID 2283214)
Sequence of human Rho Associated Coiled-coil Containing Protein Kinase 1 (ROCK1), ROCK1 (gene 6093) (Q13464 whole entry, looked up): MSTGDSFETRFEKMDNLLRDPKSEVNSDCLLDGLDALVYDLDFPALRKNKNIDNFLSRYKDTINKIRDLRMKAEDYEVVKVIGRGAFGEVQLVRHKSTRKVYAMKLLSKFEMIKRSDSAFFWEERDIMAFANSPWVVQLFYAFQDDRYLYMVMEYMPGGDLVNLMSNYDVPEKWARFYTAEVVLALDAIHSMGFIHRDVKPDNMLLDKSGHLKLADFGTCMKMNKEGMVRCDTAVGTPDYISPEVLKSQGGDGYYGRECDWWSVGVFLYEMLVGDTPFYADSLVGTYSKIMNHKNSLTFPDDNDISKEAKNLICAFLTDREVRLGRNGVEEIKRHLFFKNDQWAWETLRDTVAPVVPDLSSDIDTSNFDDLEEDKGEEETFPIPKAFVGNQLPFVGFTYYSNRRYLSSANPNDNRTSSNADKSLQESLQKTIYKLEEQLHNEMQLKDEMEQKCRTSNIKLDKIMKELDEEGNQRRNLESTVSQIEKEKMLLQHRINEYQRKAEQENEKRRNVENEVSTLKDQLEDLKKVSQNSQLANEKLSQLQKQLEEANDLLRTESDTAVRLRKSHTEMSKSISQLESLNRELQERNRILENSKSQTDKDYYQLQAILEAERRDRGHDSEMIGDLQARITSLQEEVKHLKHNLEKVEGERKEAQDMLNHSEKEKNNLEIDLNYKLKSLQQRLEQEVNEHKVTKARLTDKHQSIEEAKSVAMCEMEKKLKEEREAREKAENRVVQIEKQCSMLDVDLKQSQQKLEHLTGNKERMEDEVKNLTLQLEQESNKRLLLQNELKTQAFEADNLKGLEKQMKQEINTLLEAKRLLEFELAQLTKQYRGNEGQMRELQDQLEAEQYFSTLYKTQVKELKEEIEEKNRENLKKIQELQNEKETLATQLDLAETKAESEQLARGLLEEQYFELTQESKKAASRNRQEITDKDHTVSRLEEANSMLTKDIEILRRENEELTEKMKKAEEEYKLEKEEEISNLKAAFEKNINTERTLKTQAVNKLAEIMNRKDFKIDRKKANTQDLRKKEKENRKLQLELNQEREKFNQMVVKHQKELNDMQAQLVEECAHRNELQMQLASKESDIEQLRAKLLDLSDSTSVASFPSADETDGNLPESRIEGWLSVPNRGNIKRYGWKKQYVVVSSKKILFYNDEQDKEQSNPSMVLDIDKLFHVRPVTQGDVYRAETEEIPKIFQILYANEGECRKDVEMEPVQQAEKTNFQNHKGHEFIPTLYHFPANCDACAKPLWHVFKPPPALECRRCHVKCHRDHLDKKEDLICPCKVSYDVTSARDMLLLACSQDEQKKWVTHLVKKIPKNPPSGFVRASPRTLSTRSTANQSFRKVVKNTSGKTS
Outline: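 Cell-free recombinant human ROCK1 activity assay; fluorescent substrate and product separated by electrophoretic mobility shift, read 1 h after dosing. Screened in duplicate at 25 uM; loss of signal versus DMSO baseline scored as inhibition.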

[2] = target: human Raf-1 Proto-Oncogene, serine/threonine Kinase (RAF1), RAF1 (gene 5894) (UniProt P04049); assay: NVS_ENZ_hRAF1: NovaScreen (NVS) Enzymatic Assay for human Raf-1 Proto-Oncogene, serine/threonine Kinase (RAF1) (AID 2283216)
Outline: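 Cell-free recombinant kinase with specific fluorescent substrate, product separated by electrophoretic mobility shift; read 1 h after dosing. Primary screen at 25 uM in duplicate; hits then run in concentration-response up to 50 uM, fitted as loss of signal versus DMSO.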

[3] = target: human Tropomyosin Receptor Kinase A (TRKA), NTRK1 (gene 4914) (UniProt P04629); assay: NVS_ENZ_hTrkA: NovaScreen (NVS) Enzymatic Assay for human Tropomyosin Receptor Kinase A (TRKA) (AID 2283224)
Outline: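 Recombinant human TrkA activity read after 1 h by fluorescence with electrophoretic mobility shift separating substrate and product. Primary screen in duplicate at 25 uM; actives were rerun in concentration-response up to 50 uM. Loss of signal versus DMSO.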

[4] = target: human Tyrosine Protein Kinase Receptor Tie-2 (Tie2), TEK (gene 7010) (UniProt Q02763); assay: NVS_ENZ_hTie2: NovaScreen (NVS) Enzymatic Assay for human Tyrosine Protein Kinase Receptor Tie-2 (Tie2) (AID 2283225)
Outline: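 Recombinant human Tie2 kinase activity was read cell-free by fluorescence with electrophoretic mobility shift, 1 hour after dosing. The screen used 25 uM in duplicate, then concentration-response up to 50 uM. Signal loss was scored against DMSO.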

[5] = target: human Vascular Endothelial Growth Factor Receptor 1 (VEGFR1), FLT1 (gene 2321) (UniProt P17948); assay: NVS_ENZ_hVEGFR1: NovaScreen (NVS) Enzymatic Assay for human Vascular Endothelial Growth Factor Receptor 1 (VEGFR1) (AID 2283226)
Outline: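 Cell-free assay of recombinant human VEGFR1 kinase with substrate, measured 1 h after dosing; fluorescence with electrophoretic mobility-shift separation of substrate and product, referenced to DMSO; primary screen at 25 uM in duplicate, actives then run in concentration series.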

[6] = target: human Vascular Endothelial Growth Factor Receptor 3 (VEGFR3), FLT4 (gene 2324) (UniProt P35916); assay: NVS_ENZ_hVEGFR3: NovaScreen (NVS) Enzymatic Assay for human Vascular Endothelial Growth Factor Receptor 3 (VEGFR3) (AID 2283229)
Outline: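 Cell-free recombinant VEGFR3 kinase reaction with fluorescent substrate, read 1 h after dosing by electrophoretic mobility shift separation of substrate and product. Single-concentration duplicate screen at 25 uM, then concentration-response up to 50 uM; loss of activity versus DMSO.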

[7] = target: human Vascular Endothelial Growth Factor Receptor 2 (VEGFR2), KDR (gene 3791) (UniProt P35968); assay: NVS_ENZ_hVEGFR2: NovaScreen (NVS) Enzymatic Assay for human Vascular Endothelial Growth Factor Receptor 2 (VEGFR2) (AID 2283230)
Outline: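 Cell-free recombinant VEGFR2 kinase, fluorescent substrate with electrophoretic mobility-shift separation; read 1 h after dosing. Screened at 25 uM in duplicate, hits to concentration-response up to 50 uM; loss-of-signal versus DMSO.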

[8] = target: sheep Cyclooxygenase-2 (Cox2), PTGS2 (gene 443460) (UniProt P79208); assay: NVS_ENZ_oCOX2: NovaScreen (NVS) Enzymatic Assay for sheep Cyclooxygenase-2 (Cox2) (AID 2283231)
Outline: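 Ovine placental enzyme, cell-free; chemical added, 0.66 h, absorbance (colorimetric). Screen 25 uM in duplicate; ≥threshold hits titrated, top 50 uM. Inhibition = signal loss vs DMSO.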

[9] = target: rat Catechol-O-Methyl Transferase (COMT), Comt (gene 24267) (UniProt P22734); assay: NVS_ENZ_rCOMT: NovaScreen (NVS) Enzymatic Assay for rat Catechol-O-Methyl Transferase (COMT) (AID 2283235)
Sequence of rat Catechol-O-Methyl Transferase (COMT), Comt (gene 24267) (P22734 whole entry, looked up): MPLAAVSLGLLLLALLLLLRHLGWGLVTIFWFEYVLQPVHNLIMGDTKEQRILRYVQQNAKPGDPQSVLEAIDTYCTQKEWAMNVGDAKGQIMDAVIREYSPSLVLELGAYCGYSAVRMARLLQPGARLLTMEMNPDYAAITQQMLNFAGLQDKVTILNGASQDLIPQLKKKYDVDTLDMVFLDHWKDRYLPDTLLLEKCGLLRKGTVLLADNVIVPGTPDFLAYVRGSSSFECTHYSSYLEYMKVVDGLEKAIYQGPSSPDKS
Outline: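 Cell-free enzyme activity with protein extracted from rat dorsal striatum, measured by HPLC with absorbance detection. Compounds screened at 25 uM in duplicate; actives then run in concentration-response up to 50 uM, loss of signal versus DMSO.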

[10] = target: rat Constitutive Nitric Oxide Synthase (CNOS), Nos1 (gene 24598) (UniProt P29476); assay: NVS_ENZ_rCNOS: NovaScreen (NVS) Enzymatic Assay for rat Constitutive Nitric Oxide Synthase (CNOS) (AID 2283236)
Sequence of rat Constitutive Nitric Oxide Synthase (CNOS), Nos1 (gene 24598) (P29476 whole entry, looked up): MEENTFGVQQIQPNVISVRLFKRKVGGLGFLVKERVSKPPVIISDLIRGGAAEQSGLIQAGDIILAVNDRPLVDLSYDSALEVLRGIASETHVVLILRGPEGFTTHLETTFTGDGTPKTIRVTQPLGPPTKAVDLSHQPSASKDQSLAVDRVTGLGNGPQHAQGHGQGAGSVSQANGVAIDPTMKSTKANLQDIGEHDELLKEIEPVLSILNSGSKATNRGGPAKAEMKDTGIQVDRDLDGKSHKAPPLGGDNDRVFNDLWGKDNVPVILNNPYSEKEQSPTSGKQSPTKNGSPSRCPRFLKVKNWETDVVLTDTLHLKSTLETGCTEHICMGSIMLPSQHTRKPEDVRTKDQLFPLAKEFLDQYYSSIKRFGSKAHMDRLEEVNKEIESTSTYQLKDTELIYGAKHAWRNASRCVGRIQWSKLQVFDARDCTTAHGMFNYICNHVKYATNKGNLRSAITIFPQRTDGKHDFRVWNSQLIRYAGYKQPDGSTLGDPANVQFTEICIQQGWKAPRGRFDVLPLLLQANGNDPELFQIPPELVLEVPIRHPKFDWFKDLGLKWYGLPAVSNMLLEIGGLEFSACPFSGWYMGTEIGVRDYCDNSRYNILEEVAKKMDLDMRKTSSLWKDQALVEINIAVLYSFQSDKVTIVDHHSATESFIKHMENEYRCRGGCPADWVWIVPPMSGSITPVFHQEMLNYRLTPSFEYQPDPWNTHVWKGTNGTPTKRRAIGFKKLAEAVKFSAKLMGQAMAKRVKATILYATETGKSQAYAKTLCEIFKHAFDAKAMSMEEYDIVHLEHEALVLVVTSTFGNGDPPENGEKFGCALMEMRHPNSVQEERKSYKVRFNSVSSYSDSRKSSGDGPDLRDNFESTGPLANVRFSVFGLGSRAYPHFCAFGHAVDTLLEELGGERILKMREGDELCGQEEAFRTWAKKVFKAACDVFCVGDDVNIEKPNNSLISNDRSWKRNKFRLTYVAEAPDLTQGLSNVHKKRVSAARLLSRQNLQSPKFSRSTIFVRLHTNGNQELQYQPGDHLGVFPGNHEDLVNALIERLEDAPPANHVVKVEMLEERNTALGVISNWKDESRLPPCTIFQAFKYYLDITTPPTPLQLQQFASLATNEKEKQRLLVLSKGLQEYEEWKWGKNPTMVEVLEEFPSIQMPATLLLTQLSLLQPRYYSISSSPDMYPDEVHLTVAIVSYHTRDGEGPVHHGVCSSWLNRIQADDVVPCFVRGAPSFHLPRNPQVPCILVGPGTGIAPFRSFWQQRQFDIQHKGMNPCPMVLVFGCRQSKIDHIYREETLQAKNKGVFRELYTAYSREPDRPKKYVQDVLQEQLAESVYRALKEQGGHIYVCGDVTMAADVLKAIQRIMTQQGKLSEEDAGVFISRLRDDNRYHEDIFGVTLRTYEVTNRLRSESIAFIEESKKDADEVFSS
Outline: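 Enzyme activity in rat brain membrane preparation, read 1 h after dosing by filter-based radiometric scintillation counting. Primary screen in duplicate at 25 uM; actives (e.g., ≥30% inhibition) then run in concentration-response up to 50 uM.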

[11] = target: human Protein Tyrosine Phosphatase Receptor Type M (PTPRM), PTPRM (gene 5797) (UniProt P28827); assay: NVS_ENZ_hPTPRM: NovaScreen (NVS) Enzymatic Assay for human Protein Tyrosine Phosphatase Receptor Type M (PTPRM) (AID 2283215)
Sequence of human Protein Tyrosine Phosphatase Receptor Type M (PTPRM), PTPRM (gene 5797) (P28827 whole entry, looked up): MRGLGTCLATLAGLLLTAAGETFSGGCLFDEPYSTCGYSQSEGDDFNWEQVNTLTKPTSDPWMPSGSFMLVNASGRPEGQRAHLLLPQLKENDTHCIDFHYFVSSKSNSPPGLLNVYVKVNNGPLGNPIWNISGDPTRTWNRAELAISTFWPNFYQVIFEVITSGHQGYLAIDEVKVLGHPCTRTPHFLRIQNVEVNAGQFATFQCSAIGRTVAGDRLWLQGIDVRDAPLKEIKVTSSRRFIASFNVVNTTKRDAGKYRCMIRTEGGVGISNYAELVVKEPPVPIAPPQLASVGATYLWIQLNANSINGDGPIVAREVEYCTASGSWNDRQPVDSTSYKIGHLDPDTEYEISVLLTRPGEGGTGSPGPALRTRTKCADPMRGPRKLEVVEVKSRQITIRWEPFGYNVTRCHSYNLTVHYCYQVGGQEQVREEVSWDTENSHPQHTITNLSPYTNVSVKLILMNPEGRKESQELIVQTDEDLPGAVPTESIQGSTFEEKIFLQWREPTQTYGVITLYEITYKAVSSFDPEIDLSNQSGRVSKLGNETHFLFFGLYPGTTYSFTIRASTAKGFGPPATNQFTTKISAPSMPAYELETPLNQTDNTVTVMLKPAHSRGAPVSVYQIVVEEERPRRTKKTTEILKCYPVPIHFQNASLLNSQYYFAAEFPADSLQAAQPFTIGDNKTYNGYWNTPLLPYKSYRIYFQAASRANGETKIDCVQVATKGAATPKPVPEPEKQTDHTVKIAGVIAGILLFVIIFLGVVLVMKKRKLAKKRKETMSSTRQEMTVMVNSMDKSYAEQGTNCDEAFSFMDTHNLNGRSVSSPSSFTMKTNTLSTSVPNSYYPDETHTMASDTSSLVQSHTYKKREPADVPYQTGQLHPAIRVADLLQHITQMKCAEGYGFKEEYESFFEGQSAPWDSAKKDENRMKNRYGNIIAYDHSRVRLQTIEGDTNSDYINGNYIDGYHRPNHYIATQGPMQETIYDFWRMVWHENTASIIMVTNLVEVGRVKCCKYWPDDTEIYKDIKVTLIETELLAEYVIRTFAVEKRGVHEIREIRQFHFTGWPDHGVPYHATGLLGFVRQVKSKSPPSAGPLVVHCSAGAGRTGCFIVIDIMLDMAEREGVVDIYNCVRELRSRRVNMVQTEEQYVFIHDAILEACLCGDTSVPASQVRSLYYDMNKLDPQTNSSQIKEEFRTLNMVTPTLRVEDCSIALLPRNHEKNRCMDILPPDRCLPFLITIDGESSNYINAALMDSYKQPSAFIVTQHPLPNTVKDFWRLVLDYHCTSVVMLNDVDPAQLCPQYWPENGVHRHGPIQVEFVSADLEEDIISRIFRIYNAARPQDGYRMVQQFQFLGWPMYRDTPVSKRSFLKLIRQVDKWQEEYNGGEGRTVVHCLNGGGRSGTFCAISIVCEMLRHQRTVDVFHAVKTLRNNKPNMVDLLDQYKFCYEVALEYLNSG
Outline: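 Cell-free recombinant PTPRM with fluorogenic substrate; product separated from substrate by electrophoretic mobility shift and read by fluorescence, 1.33 h after dosing. Primary screen single concentration (25 uM) in duplicate; actives retested in concentration series; loss of signal versus DMSO.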

[12] = target: human Sirtuin 1 (SIRT1), SIRT1 (gene 23411) (UniProt Q96EB6); assay: NVS_ENZ_hSIRT1: NovaScreen (NVS) Enzymatic Assay for human Sirtuin 1 (SIRT1) (AID 2283219)
Outline: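 Cell-free recombinant SIRT1 with a fluorescent substrate; substrate and product separated by electrophoretic mobility shift and read by fluorescence intensity, 1 h after dosing. Primary screen at 25 uM in duplicate; hits re-run in concentration-response up to 50 uM, relative to DMSO.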

[13] = target: human Sirtuin 3 (SIRT3), SIRT3 (gene 23410) (UniProt Q9NTG7); assay: NVS_ENZ_hSIRT3: NovaScreen (NVS) Enzymatic Assay for human Sirtuin 3 (SIRT3) (AID 2283222)
Sequence of human Sirtuin 3 (SIRT3), SIRT3 (gene 23410) (Q9NTG7 whole entry, looked up): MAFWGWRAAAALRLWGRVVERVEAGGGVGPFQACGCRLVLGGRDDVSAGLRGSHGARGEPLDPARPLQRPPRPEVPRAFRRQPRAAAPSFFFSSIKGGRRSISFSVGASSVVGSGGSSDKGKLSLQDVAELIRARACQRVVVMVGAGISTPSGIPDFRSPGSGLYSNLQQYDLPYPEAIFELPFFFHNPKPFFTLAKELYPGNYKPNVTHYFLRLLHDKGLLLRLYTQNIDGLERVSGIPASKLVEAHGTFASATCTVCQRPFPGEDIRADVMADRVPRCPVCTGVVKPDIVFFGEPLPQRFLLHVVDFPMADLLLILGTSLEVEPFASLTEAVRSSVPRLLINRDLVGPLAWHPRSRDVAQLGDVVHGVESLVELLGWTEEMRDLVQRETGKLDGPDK
Outline: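 Cell-free enzyme assay with recombinant protein and fluorescent substrate, product separated by electrophoretic mobility shift; read 1 hour after dosing. Screened in duplicate at 25 uM, then singleton concentration-response up to 50 uM; loss of signal versus DMSO.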

[14] = target: rat Adenylate Cyclase, Forskolin Stimulated, Adcy5 (gene 64532) (UniProt Q04400); assay: NVS_ENZ_rACFSKBinding: NovaScreen (NVS) Enzymatic Assay for rat Adenylate Cyclase, Forskolin Stimulated (AID 2283232)
Outline: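 Rat forebrain membrane preparation, cell-free, read 1 h after dosing by filter-based scintillation counting. Primary screen in duplicate at 25 uM; actives (e.g. ≥30% inhibition) rerun in concentration-response up to 50 uM; fit versus DMSO.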

[15] = target: rat Acetylcholinesterase (AChE), Ache (gene 83817) (UniProt P37136); assay: NVS_ENZ_rAChE: NovaScreen (NVS) Enzymatic Assay for rat Acetylcholinesterase (AChE) (AID 2283233)
Outline: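 Rat brain membrane acetylcholinesterase activity measured colorimetrically 0.33 h after compound addition, loss of signal relative to DMSO. Primary screen in duplicate at 25 uM; actives re-run as concentration-response with 50 uM top concentration.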

[16] = target: human Protein Tyrosine Phosphatase Receptor Type F (PTPRF), PTPRF (gene 5792) (UniProt P10586); assay: NVS_ENZ_hPTPRF: NovaScreen (NVS) Enzymatic Assay for human Protein Tyrosine Phosphatase Receptor Type F (PTPRF) (AID 2283213)
Outline: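 Cell-free fluorescence enzyme assay with recombinant protein and substrate; product separated by electrophoretic mobility shift. Read 1 h after dosing, single 25 uM duplicate screen, then concentration-response up to 50 uM; loss of signal vs DMSO.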

[17] = target: human SRC Proto-Oncogene, Non-receptor Tyrosine Kinase (SRC), SRC (gene 6714) (UniProt P12931); assay: NVS_ENZ_hSRC: NovaScreen (NVS) Enzymatic Assay for human SRC Proto-Oncogene, Non-receptor Tyrosine Kinase (SRC) (AID 2283223)
Outline: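 Cell-free kinase activity assay with fluorescent substrate, product separated by electrophoretic mobility shift, read 1 h after dosing. Duplicate single point at 25 uM, then concentration-response up to 50 uM; loss of signal versus DMSO.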

[18] = system: rat Monoamine Oxidase, MAO-A, Peripheral (MAOAP), gene 29253; assay: NVS_ENZ_rMAOAP: NovaScreen (NVS) Enzymatic Assay for rat Monoamine Oxidase, MAO-A, Peripheral (MAOAP) (AID 2283237)
Outline: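 Rat liver mitochondrial membranes served as the MAO-A source, with enzyme activity measured by radiometric scintillation counting 1.17 hours after dosing. Loss of signal was fitted against DMSO; primary screen used 25 uM in duplicate, follow-up used concentration series.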

[19] = target: human Sirtuin 2 (SIRT2), SIRT2 (gene 22933) (UniProt Q8IXJ6); assay: NVS_ENZ_hSIRT2: NovaScreen (NVS) Enzymatic Assay for human Sirtuin 2 (SIRT2) (AID 2283217)
Outline: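 Cell-free recombinant human SIRT2, fluorescent substrate with product separated by electrophoretic mobility shift, 1 hr. Screened in duplicate at 25 uM; hits rerun singly in concentration-response up to 50 uM, relative to DMSO.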

CN(C)[C@@H]1C(=O)C(C(N)=O)=C(O)[C@@]2(O)C(=O)C3=C(O)c4c(O)cccc4[C@@](C)(O)[C@H]3[C@H](O)[C@@H]12
outcome [1]: inactive | AC50 [2]: 11.1 µM (active) | AC50 [3]: 17.8 µM (active) | AC50 [4]: 7.51 µM (active) and 13.4 µM (active) and 8.19 µM (active) | AC50 [5]: 3.49 µM (active) | outcome [5]: inactive | AC50 [6]: 6.44 µM (active) and 3.42 µM (active) and 969 nM (active) | AC50 [7]: 12.3 µM (active) and 18.2 µM (active) | outcome [7]: inactive | AC50 [8]: 1.89 µM (active) | AC50 [9]: 3.33 µM (active) and 1.72 µM (active) | AC50 [10]: 5.33 µM (active)

N#CSCSC#N
outcome [11]: inactive | AC50 [12]: 11.3 µM (active) | outcome [13]: inactive | AC50 [14]: 25 µM (active)

CNC(=O)ON=C(SC)C(=O)N(C)C
outcome [1]: inactive | AC50 [15]: 3.26 µM (active)

COP(=O)(OC)OC(Br)C(Cl)(Cl)Br (configuration not stated)
outcome [11]: inactive | AC50 [12]: 15.8 µM (active) | AC50 [14]: 14.6 µM (active) | AC50 [15]: 1.01 µM (active)

CCCCSP(=O)(SCCCC)SCCCC
outcome [16]: inactive | AC50 [10]: 6.6 µM (active)

S=C1NCCN1
outcome [16]: inactive | outcome [4]: inactive | outcome [14]: inactive | AC50 [15]: 14.3 µM (active)

C=C(C)[C@H]1Cc2c(ccc3c2O[C@@H]2COc4cc(OC)c(OC)cc4[C@@H]2C3=O)O1
outcome [4]: inactive

CC(C)[C@H](C(=O)O[C@H](C#N)c1cccc(Oc2ccccc2)c1)c1ccc(Cl)cc1
outcome [13]: inactive | outcome [17]: inactive | outcome [10]: inactive

CCOP(=S)(OCC)OC(Cl)C(Cl)(Cl)Cl (configuration not stated)
outcome [14]: inactive | AC50 [15]: 4.06 µM (active)

CCC(=NOC/C=C/Cl)C1=C(O)CC(C2CCOCC2)CC1=O (configuration not stated)
outcome [6]: inactive

C[Si](Cn1cncn1)(c1ccc(F)cc1)c1ccc(F)cc1
outcome [13]: inactive | AC50 [18]: 25 µM (active)

CN(C)C(=O)Nc1cccc(C(F)(F)F)c1
outcome [2]: inactive | AC50 [18]: 25 µM (active)

CCCSP(=O)(OCC)Oc1ccc(Br)cc1Cl (configuration not stated)
AC50 [15]: 2.32 µM (active)

COP(=O)(OC)SCn1c(=O)oc2cc(Cl)cnc21
AC50 [15]: 2.11 µM (active)

CC1(C(=O)Nc2ccc(O)c(Cl)c2Cl)CCCCC1
outcome [1]: inactive | outcome [11]: inactive

CNC(=O)Oc1cccc2c1OC(C)(C)O2
AC50 [15]: 0.797 µM (active)

FC(F)C(F)(F)OCC(Cn1cncn1)c1ccc(Cl)cc1Cl (configuration not stated)
AC50 [19]: 14.6 µM (active) | AC50 [13]: 25 µM (active) | AC50 [8]: 0.67 µM (active)
